Eight molecules from PubChem BioAssay (NCI) can be followed below.

A short description of the test: NCI Yeast Anticancer Drug Screen. Data for the CLN2oe strain (AID 163).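 Further: 0% = growth of vehicle-only control cultures.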 Conditions: S. cerevisiae CLN2oe strain, active compounds read high. The procedure:
Growth inhibition of yeast strains with defined genetic alterations is measured as a screen for potential anti-cancer activity. Selected strains with alterations in DNA damage repair or cell cycle control were exposed to compounds and growth inhibition was measured relative to vehicle treated controls. The strain used in this assay is CLN2oe

The panel holds about 79,000 compounds, 15% with a hit somewhere; the sample as a whole holds those more often. Values without a mark were called inactive. Activity calls are given as the source filed them. No stated cut-off is given here; in the data, active means growth inhibition above about 70%; inactive means the rest.

Regarding `COc1cccc2c1C(=O)c1c(O)c3c(c(O)c1C2=O)C[C@@](O)(/C(C)=N\O)C[C@@H]3OC1CC(N)C(O)C(C)O1` (stereo not given in full), the growth inhibition was -1% (at 1.2 µM); 2% (at 3.7 µM); 8% (at 11.0 µM); 13% (at 33.0 µM); 44% (at 100.0 µM).
Take `O=C(O)CCCc1cc(I)c(N(CCCl)CCCl)c(I)c1`: the growth inhibition (at 1.2 µM) is -13%; the growth inhibition (at 3.7 µM) was -23%; the growth inhibition (at 11.0 µM) was -13%; the growth inhibition (at 33.0 µM) is 87% (active); the growth inhibition (at 100.0 µM) is 97% (active).
Take `CO[C@H](/C(C)=C/C=C/C(C)=C/c1coc(C)n1)[C@H](C)[C@H]1C[C@@H](O)[C@@]2(C)O[C@H]2/C=C/[C@@H](C)[C@@H]2C[C@@H](CC(=O)O2)C[C@H]2O[C@@H]2C(=O)O1`: the growth inhibition is, setting by setting: (at 1.2 µM) -24%; (at 3.7 µM) -17%; (at 11.0 µM) -13%; (at 33.0 µM) 1%; (at 100.0 µM) 88% (active).
For `N#Cc1cc(N(CCCl)CCCl)c([N+](=O)[O-])cc1[N+](=O)[O-]`, in that order: 2%, 6%, -2%, 14% and 71% (active).
Taken in the same sequence, the figures for `CCOP(=O)(CC(C)P(=O)(OCC)OCC)OCC.C[CH2][Sn]([Cl])([Cl])[CH2]C` (stereo not given) were -6%, -5%, 7%, 72% (active) and 93% (active).
Take `CC[C@]1(O)CC(OC2CC(N(C)C)C(O)C(C)O2)c2c(cc3c(c2O)C(=O)c2c(O)cccc2C3=O)[C@@H]1C(=O)OC` (stereo not given in full): the growth inhibition was -37% (at 1.2 µM); -6% (at 3.7 µM); 12% (at 11.0 µM); 89% (active) (at 33.0 µM); 95% (active) (at 100.0 µM).
Taken in the same sequence, the figures for `O=Cc1ccc(C(F)(F)F)cc1.[C-]#[O+].[C-]#[O+].[C-]#[O+].[Cr]` were 0%, -2%, 2%, 15% and 23%.
For `O=C1C2CC(Cl)C(SSC3CC4C(=O)N(SC(Cl)(Cl)C(Cl)Cl)C(=O)C4CC3Cl)CC2C(=O)N1SC(Cl)(Cl)C(Cl)Cl` (stereo not given), in that order: 40%, 96% (active), 98% (active), 97% (active) and 90% (active).
